Laboratory results reported in PubChem BioAssay (NCATS).
Results filed as inconclusive are left out. For some of these results: Entries with a potency or affinity are not part of this list. Activity calls are given as the source filed them. Unless noted, how the calls were made is not given here.

Key:
[1] = Ebola virus entry assay, green fluorescence channel
[2] = Ebola virus entry assay, blue channel fluorescence
[3] = Ebola virus entry assay, green channel fluorescence
[4] = Ebola virus entry assay, reporter ratio channel; Channel type: primary
[5] = Ebola virus entry assay, blue channel (ratio component)
[6] = qHTS assay for measurement of the activity of small molecule inhibitors on Zika virus induced Caspase-3 activity in human iPSC derived neural progenitor cells (hNPCs) (AID 1224857; active means well fitted inhibition curve with a large enough effect; further: % of control where 0% means no effect; nearly all actives have a fitted effect of over 65% in size); conditions: hNPCs ZIKV-induced caspase-3/7, Caspase-Glo luminescence, 6 h; series mostly up to 45.7 µM
Summary of the method: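 Zika virus (2 FFU/cell) infection of human iPSC-derived NPCs, 6 h, following 1 h compound preincubation. Read-out: Caspase-Glo 3/7 luminescence.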

[7] = qHTS assay for measurement of the activity of small molecule inhibitors on Zika virus induced Caspase-3 activity in human astrocytoma cells (AID 1224859; active means well fitted inhibition curve with a large enough effect;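 further: plate controls were ZIKV-infected untreated cells for no effect and uninfected cells for full effect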); conditions: SNB-19 ZIKV-induced caspase-3/7, luminescence, 6 h; series mostly up to 45.7 µM
Summary of the method: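 Caspase activation in ZIKV-infected SNB-19 cells (2 FFU/cell, 6 h) measured by Caspase-Glo 3/7 luminescence after 30 min RT; compound pre-incubated 1 h; normalised to uninfected and infected controls.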

[8] = qHTS profiling of the MIPE4 collection as inhibitors of Plasmodium falciparum (3D7) proliferation (AID 743344);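 further: scaled between DMSO vehicle wells and 0.29 µM artemisinin as full inhibition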; conditions: P. falciparum 3D7 in erythrocytes, SYBR Green DNA fluorescence, 72 h; at 28.5 µM (top of the series)
Summary of the method: (§1)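 Parasite DNA was quantified by SYBR Green I fluorescence (ex 485, em 535 nm) after overnight lysis in saponin/Triton buffer at room temperature. Cultures at 0.3% parasitemia and 2.5% hematocrit were first exposed to compound for 72 h at 37 C; signals were normalised to artemisinin (0.29 uM) and vehicle wells.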

[9] = qHTS profiling of the MIPE4 collection as inhibitors of Plasmodium falciparum (DD2) proliferation (AID 743345); conditions: P. falciparum Dd2 in erythrocytes, SYBR Green DNA, 72 h; at 28.5 µM (top of the series)
Summary of the method: as §1

[10] = qHTS profiling of the MIPE4 collection as inhibitors of Plasmodium falciparum (DD2) proliferation (Rep 2) (AID 743346); conditions: P. falciparum Dd2 in erythrocytes, SYBR Green DNA, 72 h; at 28.5 µM (top of the series)
Summary of the method: as §1

[11] = qHTS profiling of the MIPE4 collection as inhibitors of Plasmodium falciparum (HB3) proliferation (AID 743347);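 further: plate controls were DMSO vehicle wells for no effect and artemisinin wells for full effect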; conditions: P. falciparum HB3 in erythrocytes, SYBR Green DNA, 72 h; at 28.5 µM (top of the series)
Summary of the method: as §1

[12] = High-throughput drug toxicity screening in the BPDCN cell line Gen2.2 (AID 1224824); conditions: Gen2.2 BPDCN cells; at 45.8 µM (top of the series);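 further: cells exposed to compounds for 48 h before reading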
Summary of the method: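 Readout is ATP luminescence from Gen2.2 cells after two days of drug exposure in serum-containing medium at 37 °C. Values express percent activity, with vehicle defining full signal and 9.2 uM bortezomib defining zero.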

[13] = High-throughput drug toxicity screening in the BPDCN cell line Cal-1 (AID 1224825); conditions: Cal-1 BPDCN cell viability, qHTS; at 45.8 µM (top of the series)
Summary of the method: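 CellTiter-Glo luminescence after 48 h compound exposure; percent activity scaled with DMSO as 100% and bortezomib (9.2 uM final) as 0%. Cal-1 cells seeded at 500/well in RPMI, 10% FBS, no phenol red.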

[14] = qHTS Screen of the MIPE 4.0 Collection Against Ewings Sarcoma (TC71) (AID 1259253; active means well fitted inhibition curve with a large enough effect;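 further: 100% = DMSO-treated cells and 0% = medium-only wells without cells; nearly all actives have a fitted effect of over 40% in size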); conditions: TC71 Ewing sarcoma viability, CellTiter-Glo, 48 h; series mostly up to 45.8 µM
Summary of the method: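 Viability screen: 48 h incubation at 37C, 95% humidity, 5% CO2 with serially titrated compound, followed by CellTiter-Glo readout.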

[15] = Ebola virus entry assay, ratio channel
Wherever efficacy is given: 0% is about no effect.

COCC(=O)N(c1c(C)cccc1C)C(C)C(=O)OC (stereo not given)
inactive: efficacy [1] -46.6% | outcome [2] | outcome [3] | outcome [4] | outcome [5] | Potency [6] | outcome [7]

ClC1=C(Cl)C2(Cl)C(CBr)CC1(Cl)C2(Cl)Cl (stereo not given)
inactive: efficacy [1] -23.9% | outcome [2] | outcome [4] | outcome [5] | Potency [6] | outcome [7]

CCOC(=O)NC(O)C(Cl)(Cl)Cl (stereo not given)
inactive: efficacy [1] 20.9% | outcome [2] | outcome [3] | outcome [4] | outcome [5] | Potency [6] | outcome [7]

COC(=O)C1=CCCN(C)C1
inactive: efficacy [1] 26.3% | outcome [2] | outcome [3] | outcome [4] | outcome [5] | Potency [6] | outcome [7] | Potency [14]
129%: viability (% of control) [13]
93%: growth, % of control [11]
75.8%: parasite growth, % of DMSO control [8]
98.7%: parasite growth remaining, % of DMSO control (lower = more inhibition) [9]
166%: cell viability, % of control (lower = more cytotoxic) [12]
47.2%: parasite growth, % of control (lower = inhibition) [10]

C[N+]1(CCC(C(N)=O)(c2ccccc2)c2ccccc2)CCCCC1
inactive: efficacy [1] 21.3% | outcome [2] | outcome [3] | outcome [4] | outcome [5] | Potency [6] | outcome [7]

C[C@@H]1CN(C2CCC(C#N)(c3ccc(F)cc3)CC2)CC[C@]1(C(=O)O)c1ccccc1 (stereo not given in full)
inactive: efficacy [1] 31.9% | outcome [2] | outcome [3] | outcome [4] | outcome [5] | Potency [6] | outcome [7]

Cc1nnc2n1-c1sc(CCc3ccc(CC(C)C)cc3)cc1C(c1ccccc1Cl)=NC2C (stereo not given)
inactive: efficacy [1] 144% | Potency [6] | outcome [7]
active: AC50 [2] 39.8 µM | AC50 [15] 31.6 µM | AC50 [4] 31.6 µM

O=c1n(Cl)c(=O)n(Cl)c(=O)n1Cl
inactive: efficacy [1] -11.8% | outcome [2] | outcome [3] | outcome [4] | outcome [5] | Potency [6] | outcome [7]

CCCC[N+]1(C)[C@@H]2CC(OC(=O)[C@H](CO)c3ccccc3)C[C@H]1[C@@H]1O[C@@H]12 (stereo not given in full)
inactive: efficacy [1] -24.1% | outcome [2] | outcome [3] | outcome [4] | outcome [5] | Potency [6] | outcome [7]

Oc1ccc([C@H]2CNCc3c2ccc(O)c3O)cc1O
inactive: efficacy [1] 69.3% | outcome [7]
active: AC50 [2] 14.1 µM | AC50 [15] 14.1 µM | AC50 [4] 14.1 µM

CC(C)(O)C(Cl)(Cl)Cl
inactive: efficacy [1] -12.3% | outcome [2] | outcome [3] | outcome [4] | outcome [5] | Potency [6] | outcome [7]

NC(=O)CN1CCCC1=O
inactive: efficacy [1] 23.9% | outcome [2] | outcome [3] | outcome [4] | outcome [5] | Potency [6] | outcome [7]

CCC(=O)O[C@H]1CC[C@H]2[C@@H]3CCC4=CC(=O)CC[C@]4(C)[C@H]3CC[C@]12C
inactive: efficacy [1] -42.2% | outcome [2] | outcome [3] | outcome [4] | Potency [6] | outcome [7]

C[C@H](N)[C@H](O)c1ccc(O)c(O)c1
active: AC50 [2] 5.62 µM | AC50 [15] 4.47 µM | AC50 [4] 4.47 µM
inactive: efficacy [1] 56.6% | outcome [7]

CN1C(=O)CN=C(c2ccccc2)c2cc([N+](=O)[O-])ccc21
inactive: efficacy [1] 23.9% | outcome [2] | outcome [3] | outcome [4] | outcome [5] | Potency [6] | outcome [7]

CCOC(=O)c1cncn1C(C)c1ccccc1 (stereo not given)
inactive: efficacy [1] 19.1% | outcome [2] | outcome [3] | outcome [4] | outcome [5] | Potency [6] | outcome [7]

c1ccc2c(c1)Sc1ccccc1N2CC1CN2CCC1CC2 (stereo not given)
inactive: efficacy [1] -241% | Potency [6] | outcome [7]
active: AC50 [2] 5.01 µM | AC50 [15] 3.98 µM | AC50 [4] 3.98 µM

CC(C)C(Br)C(=O)NC(N)=O (stereo not given)
inactive: efficacy [1] -26.9% | outcome [2] | outcome [3] | outcome [4] | outcome [5] | Potency [6] | outcome [7]

CC[C@H]1C[C@@H]2C[C@H]3c4[nH]c5ccc(OC)cc5c4CCN(C2)[C@@H]13
active: AC50 [2] 31.6 µM | AC50 [15] 39.8 µM | AC50 [4] 39.8 µM
inactive: efficacy [1] 66.1% | Potency [6] | outcome [7]

C[N+]1(C)[C@@H]2CC[C@H]1CC(OC(=O)C(CO)c1ccccc1)C2 (stereo not given in full)
inactive: efficacy [1] 19.1% | outcome [2] | outcome [3] | outcome [4] | outcome [5] | Potency [6] | outcome [7]

Cc1ccc(N=CN(C)C=Nc2ccc(C)cc2C)c(C)c1
inactive: efficacy [1] -16% | outcome [2] | outcome [3] | outcome [4] | outcome [5] | Potency [6] | outcome [7]
